# Test results reported in the supplement of paper PMC8728848.
# This is one part of a sample in which the strongest signals are shown more often than they occur.
# Legend:
# Experiment in all cases: glycan array binding signal (z-score within array); higher = stronger binding
# [1] = test system: Neu5Ac(a2-6)GalNAc; details: glycan notation: IUPAC condensed, linker removed
# In short: (§1)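 Glycan array binding is given as a within-array Z-score, which can be read as non-binding when negative. The arrays, 3228 of them, came from the Consortium for Functional Glycomics database and were retained only where the protein sequence was available. Z-scores were averaged across arrays of the same protein sequence at different concentrations or buffers and across linkers.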
# [2] = test system: Neu5Ac(a2-8)Neu5Ac(a2-3)Gal(b1-3)GalNAc(b1-4)[Neu5Ac(a2-3)]Gal(b1-4)Glc; details: glycan notation: IUPAC condensed, linker removed; mutation: R125K
# In short: as §1
# [3] = test system: Neu5Ac(a2-8)Neu5Ac(a2-3)Gal(b1-4)GlcNAc; details: glycan notation: IUPAC condensed, linker removed; mutation: R125K
# In short: as §1
# [4] = test system: Neu5Ac(a2-6)Gal; details: glycan notation: IUPAC condensed, linker removed
# In short: as §1
# [5] = test system: Neu5Ac(a2-8)Neu5Ac(a2-3)Gal(b1-4)Glc; details: glycan notation: IUPAC condensed, linker removed
# In short: as §1
# [6] = test system: Neu5Ac(a2-8)Neu5Ac(a2-8)Neu5Ac(a2-3)[GalNAc(b1-4)]Gal(b1-4)Glc; details: glycan notation: IUPAC condensed, linker removed
# In short: as §1
# [7] = test system: Neu5Ac(a2-6)GalNAc(b1-4)GlcNAc6S; details: glycan notation: IUPAC condensed, linker removed
# In short: as §1
# [8] = test system: Neu5Ac(a2-6)GlcNAc(b1-4)GlcNAc; details: glycan notation: IUPAC condensed, linker removed
# In short: as §1
# [9] = test system: Neu5Ac(a2-8)Neu5Ac(a2-8)Neu5Ac(a2-3)Gal(b1-4)Glc; details: glycan notation: IUPAC condensed, linker removed
# In short: as §1
# [10] = test system: Neu5Ac(a2-8)Neu5Ac(a2-3)[GalNAc(b1-4)]Gal(b1-4)Glc; details: glycan notation: IUPAC condensed, linker removed
# In short: as §1
# Chain of Regenerating Gene IV (Homo sapiens), Q9BYZ8 (Q9BYZ8 whole entry, looked up): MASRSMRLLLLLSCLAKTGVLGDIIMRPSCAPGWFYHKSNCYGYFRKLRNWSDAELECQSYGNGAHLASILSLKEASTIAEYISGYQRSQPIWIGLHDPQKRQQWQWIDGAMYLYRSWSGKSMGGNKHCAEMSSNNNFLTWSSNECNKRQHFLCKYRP
# Chain of PILRb (Mus musculus), Q2YSF2 (Q2YSF2 entry or part of it): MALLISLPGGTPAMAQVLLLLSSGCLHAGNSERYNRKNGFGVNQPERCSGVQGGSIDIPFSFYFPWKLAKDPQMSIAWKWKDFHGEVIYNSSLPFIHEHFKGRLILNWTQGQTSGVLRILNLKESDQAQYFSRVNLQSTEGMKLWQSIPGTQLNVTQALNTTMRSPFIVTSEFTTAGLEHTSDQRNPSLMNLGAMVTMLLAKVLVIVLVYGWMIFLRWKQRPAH
# Chain of CHI3L1 (Homo sapiens), P36222 (P36222 whole entry): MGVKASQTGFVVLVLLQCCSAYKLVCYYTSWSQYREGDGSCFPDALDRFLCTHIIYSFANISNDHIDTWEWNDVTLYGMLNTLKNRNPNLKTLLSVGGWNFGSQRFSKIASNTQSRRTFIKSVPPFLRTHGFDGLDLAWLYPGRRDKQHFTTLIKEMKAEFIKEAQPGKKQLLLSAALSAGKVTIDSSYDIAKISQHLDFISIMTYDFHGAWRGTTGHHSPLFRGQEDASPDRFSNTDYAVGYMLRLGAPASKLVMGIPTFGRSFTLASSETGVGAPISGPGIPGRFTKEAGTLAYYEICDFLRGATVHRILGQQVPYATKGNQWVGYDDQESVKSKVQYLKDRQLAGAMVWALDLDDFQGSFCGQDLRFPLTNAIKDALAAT
# Chain of SRLC (Mus musculus), Q8VIF6 (Q8VIF6 other isoform, or with tags, fused parts or gaps): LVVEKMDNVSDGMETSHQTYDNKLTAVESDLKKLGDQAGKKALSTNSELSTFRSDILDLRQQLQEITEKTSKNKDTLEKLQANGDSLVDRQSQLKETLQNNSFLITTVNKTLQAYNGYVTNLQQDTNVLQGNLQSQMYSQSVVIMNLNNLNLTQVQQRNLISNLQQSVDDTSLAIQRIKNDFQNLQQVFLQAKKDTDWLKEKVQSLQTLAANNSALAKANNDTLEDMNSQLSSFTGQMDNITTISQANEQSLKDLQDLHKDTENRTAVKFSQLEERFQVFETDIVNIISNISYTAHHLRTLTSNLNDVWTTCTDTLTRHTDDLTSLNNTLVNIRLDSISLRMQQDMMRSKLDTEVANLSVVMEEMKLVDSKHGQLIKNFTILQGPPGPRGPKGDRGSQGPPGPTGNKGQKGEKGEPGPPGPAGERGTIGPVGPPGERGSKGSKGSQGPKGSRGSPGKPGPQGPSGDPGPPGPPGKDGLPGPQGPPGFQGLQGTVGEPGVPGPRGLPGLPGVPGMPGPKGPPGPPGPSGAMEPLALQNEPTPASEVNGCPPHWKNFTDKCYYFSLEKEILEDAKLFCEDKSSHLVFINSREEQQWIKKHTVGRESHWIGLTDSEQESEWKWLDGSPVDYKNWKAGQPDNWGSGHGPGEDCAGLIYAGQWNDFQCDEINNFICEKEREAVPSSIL
# Chain of PILRa (Mus musculus), Q2YSF3 (Q2YSF3 entry or part of it): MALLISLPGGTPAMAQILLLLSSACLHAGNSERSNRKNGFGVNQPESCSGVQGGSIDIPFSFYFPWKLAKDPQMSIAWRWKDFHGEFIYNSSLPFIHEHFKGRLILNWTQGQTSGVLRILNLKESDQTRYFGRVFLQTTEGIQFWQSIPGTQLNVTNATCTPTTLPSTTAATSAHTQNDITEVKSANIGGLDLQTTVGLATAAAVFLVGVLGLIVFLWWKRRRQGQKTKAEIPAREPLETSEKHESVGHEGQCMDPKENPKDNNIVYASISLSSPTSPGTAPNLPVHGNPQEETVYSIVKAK
# Chain of Neurocan (Homo sapiens), O14594 (O14594 other isoform, or with tags, fused parts or gaps): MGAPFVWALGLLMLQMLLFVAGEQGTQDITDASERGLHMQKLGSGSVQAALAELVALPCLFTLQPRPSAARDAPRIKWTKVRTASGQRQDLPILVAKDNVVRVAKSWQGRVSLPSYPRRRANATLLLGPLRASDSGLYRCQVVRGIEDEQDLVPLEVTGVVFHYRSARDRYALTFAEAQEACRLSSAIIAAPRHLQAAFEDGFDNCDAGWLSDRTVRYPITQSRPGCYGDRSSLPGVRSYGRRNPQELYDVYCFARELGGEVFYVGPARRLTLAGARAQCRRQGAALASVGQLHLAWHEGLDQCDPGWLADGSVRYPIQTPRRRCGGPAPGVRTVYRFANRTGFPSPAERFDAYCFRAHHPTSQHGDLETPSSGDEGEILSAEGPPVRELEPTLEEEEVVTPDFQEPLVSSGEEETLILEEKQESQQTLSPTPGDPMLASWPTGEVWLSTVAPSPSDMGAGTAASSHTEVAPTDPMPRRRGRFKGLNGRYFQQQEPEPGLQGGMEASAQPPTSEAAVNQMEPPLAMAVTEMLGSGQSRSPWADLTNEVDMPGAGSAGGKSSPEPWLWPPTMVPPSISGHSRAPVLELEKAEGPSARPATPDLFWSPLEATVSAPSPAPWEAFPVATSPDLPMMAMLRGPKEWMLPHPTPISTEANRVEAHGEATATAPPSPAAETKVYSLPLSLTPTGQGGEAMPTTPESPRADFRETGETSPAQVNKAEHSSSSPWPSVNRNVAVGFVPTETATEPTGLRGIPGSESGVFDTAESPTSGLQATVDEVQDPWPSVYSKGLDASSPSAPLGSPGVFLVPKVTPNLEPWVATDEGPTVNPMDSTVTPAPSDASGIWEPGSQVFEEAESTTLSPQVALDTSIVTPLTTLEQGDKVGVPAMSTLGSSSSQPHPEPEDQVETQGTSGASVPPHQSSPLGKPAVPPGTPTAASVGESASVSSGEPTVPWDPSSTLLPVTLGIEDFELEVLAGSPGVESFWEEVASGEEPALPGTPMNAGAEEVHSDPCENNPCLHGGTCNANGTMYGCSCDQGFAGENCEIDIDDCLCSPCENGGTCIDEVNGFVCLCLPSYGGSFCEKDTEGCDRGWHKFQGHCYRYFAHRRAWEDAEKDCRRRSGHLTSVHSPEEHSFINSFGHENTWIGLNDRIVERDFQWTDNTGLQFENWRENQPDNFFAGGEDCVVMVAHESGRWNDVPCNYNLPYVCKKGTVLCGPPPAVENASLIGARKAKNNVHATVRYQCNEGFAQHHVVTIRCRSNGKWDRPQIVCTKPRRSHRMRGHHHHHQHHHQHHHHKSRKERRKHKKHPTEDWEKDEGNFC
# Chain of Avaren (Actinomycete K97) (chain, as listed by the source): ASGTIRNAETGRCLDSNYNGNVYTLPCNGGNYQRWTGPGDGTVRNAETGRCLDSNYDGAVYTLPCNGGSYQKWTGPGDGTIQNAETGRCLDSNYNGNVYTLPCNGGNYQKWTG
substance,measurement,setting,value
"Neurocan (Homo sapiens), O14594",glycan array binding signal (z-score),[1],0.364
"Siglec-8 (Homo sapiens), Q9NYZ4",glycan array binding signal (z-score),[2],-0.164
same,glycan array binding signal (z-score),[3],-0.473
"PILRa (Mus musculus), Q2YSF3",glycan array binding signal (z-score),[4],2.04
"Regenerating Gene IV (Homo sapiens), Q9BYZ8",glycan array binding signal (z-score),[4],0.693
same,glycan array binding signal (z-score),[5],0.532
same,glycan array binding signal (z-score),[6],-0.332
MpAFP RI GFP (Marinomonas primoryensis),glycan array binding signal (z-score),[7],-0.16
"PILRb (Mus musculus), Q2YSF2",glycan array binding signal (z-score),[8],-0.085
same,glycan array binding signal (z-score),[9],-0.167
"SRLC (Mus musculus), Q8VIF6",glycan array binding signal (z-score),[5],-0.188
"CHI3L1 (Homo sapiens), P36222",glycan array binding signal (z-score),[7],-0.113
same,glycan array binding signal (z-score),[9],-0.11
Avaren (Actinomycete K97),glycan array binding signal (z-score),[10],-0.117
"HARE (Homo sapiens), Q8WWQ8",glycan array binding signal (z-score),[4],-0.26
